FECH block – human FECH heme synthesis enzyme inhibition; calls only at 10 µM (by protocol); purified FECH, Ni-mesoporphyrin absorbance 550 nm; 3.3% of 20,000 active; AID 1671448;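 active = enzyme reaction rate more than 3 SD below the solvent-only control wells on the same plate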;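 note: lower slope than DMSO wells means FECH inhibition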
Target sequence (P22830 whole entry, looked up): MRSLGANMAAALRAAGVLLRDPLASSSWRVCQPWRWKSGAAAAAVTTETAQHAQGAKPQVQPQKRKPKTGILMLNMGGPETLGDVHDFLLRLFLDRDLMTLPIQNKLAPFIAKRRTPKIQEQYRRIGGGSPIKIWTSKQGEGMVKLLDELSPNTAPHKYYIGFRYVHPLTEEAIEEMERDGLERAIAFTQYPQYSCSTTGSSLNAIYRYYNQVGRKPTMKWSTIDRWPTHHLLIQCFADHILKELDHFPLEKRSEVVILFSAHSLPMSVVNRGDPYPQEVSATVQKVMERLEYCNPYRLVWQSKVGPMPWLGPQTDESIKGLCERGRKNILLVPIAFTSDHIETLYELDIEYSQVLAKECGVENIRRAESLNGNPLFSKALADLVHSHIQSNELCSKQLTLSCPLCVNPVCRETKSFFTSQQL
* marks the source's active call; other numbers are inactive results; i = inactive; + = active, no number. This is one part of a sample in which hits are shown more often than they occur.

SMILES | FECH block
CN(C)CCNc1nc(Nc2cccc(F)c2)c2cnn(-c3ccccc3)c2n1 | i
O=C(CN1CCCN(Cc2ccccc2Cl)S1(=O)=O)Nc1ccccc1 | i
CCCc1cc(Sc2ccc(NC(=O)c3cccc(F)c3)cc2)n2ncnc2n1 | +
Cc1ccn2c(=O)cc(COc3cccc(NC(=O)COc4ccccc4)c3)nc2c1 | i
Cc1cccc(CN2CCCN(CC(=O)Nc3ccc(C)c(F)c3)S2(=O)=O)c1 | i
CCOc1ccc(Nc2nc(NCC3CCCO3)nc3c2cnn3-c2ccccc2)cc1 (configuration not stated) | +
COc1cccc(Nc2nc(NCC3CCCO3)nc3c2cnn3-c2ccccc2)c1 (configuration not stated) | i
Cc1cc(C)n2nc(CN(c3ccc(Cl)cc3)S(=O)(=O)c3ccccc3)nc2n1 | +
Cc1ccccc1CN1CCC(CNC(=O)c2ccc[nH]c2=O)C1 (configuration not stated) | i
C=C(C)COc1ccc(C(=O)N(CC2CCC(=O)N2)C(C)C)cc1 (configuration not stated) | i
CSc1ccc(CNC(=O)COc2cc(C)nc(-c3ccc(C)cc3)n2)cc1 | i
Cc1cccc(C)c1NC(=O)Cc1csc(NC(=O)Nc2cccc(Cl)c2)n1 | i
CCc1c(C)nc2ncnn2c1Sc1ccccc1NC(=O)c1ccc(OC)c(Br)c1 | i
Cc1cc(N(C)C)nc(Nc2ccc(NC(=O)c3ccc(Br)o3)cc2)n1 | i
COc1cccc(-c2[nH]ncc2C(=O)N2CCC3(CCNC(=O)CC3)CC2)c1 | i
Cc1ccc(CN2c3ccccc3-c3nc(SCC(=O)Nc4ccc(F)c(Cl)c4)ncc3S2(=O)=O)cc1 | +
CC(c1cccc(-c2ccc3nc[nH]c3c2)c1)N(C)C (configuration not stated) | i
CC(=O)Nc1ccccc1NC(=O)CNCc1csc2c1CCCC2 | i
O=C(NC1CC1)C1CCN(c2ncnc3c2nc2n3CCCCC2)CC1 | i
CCOc1ccccc1N(Cc1nc2nc(C)cc(=O)n2[nH]1)C(=O)C(C)C | i
COCC(=O)N[C@H]1C[C@@H](C(=O)NCc2ccccc2F)N(C)C1 | i
CCOc1ccc(NC(=O)CN2CCCN(Cc3ccc(F)cc3)S2(=O)=O)cc1 | +
NS(=O)(=O)c1ccc(CCNC(=O)CCn2cnc3c([nH]c4ccccc43)c2=O)cc1 | +
Cc1cccc(N(Cc2nc3nc(C)cc(C)n3n2)S(=O)(=O)c2ccccc2)c1 | i
Cc1cc(C)n2nc(N(Cc3ccccc3C)S(=O)(=O)c3ccccc3)nc2n1 | i
SMILES | FECH block
CC(C)(C)c1ccc(-c2nc3nc(CN4CCN(c5ccccc5)CC4)cc(=O)n3[nH]2)cc1 | i
Cc1ccc(C)c(OCCN(C)C(=O)c2cc3ncc(CCO)cn3n2)c1 | +
CCOc1ccc(N(Cc2nc3nc(C)cc(C)n3n2)C(=O)C(C)(C)C)cc1 | i
Cc1cnccc1CN1CC(C(=O)O)CC1=O (configuration not stated) | i
CCN(CCCNC(=O)C1CCCN1c1nnc(N2CCCC2=O)s1)Cc1ccccc1 (configuration not stated) | i
CCCc1c(C)nc2ncnn2c1Sc1ccc(NC(=O)c2ccc(C)cc2)cc1 | i
CN(CCO)c1nc(Nc2ccccc2)c2cnn(-c3ccccc3)c2n1 | i
CCOc1c(Nc2ccc(Br)cc2F)c(=O)c1=O | i
CCc1nc2nc(C)c(NC(=O)Nc3ccc(C)c(Cl)c3)c(=O)n2[nH]1 | i
NS(=O)(=O)c1ccc(CCNC(=O)CCN2C(=O)c3cccnc3Sc3ccccc32)cc1 | +
Cc1nc(CCNC(=O)c2ccc(C3CCCO3)s2)sc1C (configuration not stated) | i
CC(=O)NCC1=CCCN(CCn2cc(Cl)cn2)C1 | i
CCN1C(SCC(=O)N2CCCC2)=NS(=O)(=O)c2ccccc21 | +
CCC(C)NC(=O)c1ccc(Cn2c(=O)c3cc(OC)c(OC)cc3n(CC(N)=O)c2=O)cc1 (configuration not stated) | i
CCc1cccc(NC(=O)c2cc(-c3ccc(OC)c(S(N)(=O)=O)c3)n[nH]2)c1 | i
CCCc1cc(Sc2ccc(NC(=O)Nc3cccc(Cl)c3)cc2)n2ncnc2n1 | i
O=C1Nc2ccccc2S(=O)(=O)N1 | i
CCN(CC)c1ncc(NS(=O)(=O)c2cc(F)ccc2C)cc1C(=O)O | i
Cc1cccnc1NCCNC(=O)c1cccc2ccnn12 | i
CCN(CCN(C)C)c1ncc(NS(=O)(=O)c2cc(C)cc(C)c2)cc1C(=O)O | i
Fc1ccc(CCC2CCCN(CCCn3cnnn3)C2)c(F)c1 (configuration not stated) | +
CCOc1ccccc1C(=O)Nc1ccccc1Sc1c(C)c(C)nc2ncnn12 | i
CCN1C(SCC(=O)N2CCN(c3ccccc3F)CC2)=NS(=O)(=O)c2ccccc21 | i
CCCCNC(=O)CSC1=NS(=O)(=O)c2ccccc2N1CC | +
CC(c1nccs1)N(C)C(=O)CCCCN1Cc2ccccc2C1=O (configuration not stated) | i
SMILES | FECH block
Cc1cc(C)nc(NC(=O)c2cccc(CN(C)Cc3ccno3)c2)c1 | i
CCc1ccc(-n2c(CN3CCN(S(=O)(=O)c4ccc5c(c4)CCC5)CC3)nc3cccnc32)cc1 | i
O=C(CN1c2ccc(Br)cc2-c2ccccc2S1(=O)=O)NCc1cccnc1 | +
CC(C)c1cc(C2CCN(C(=O)c3ccccc3-c3ncc[nH]3)CC2)[nH]n1 | i
O=c1cc(CNc2ccccc2)nc2nc(NCc3ccccc3)[nH]n12 | i
CCCNC(=O)c1[nH]cnc1C(=O)NC1CCCC1 | i
CCOc1cc(Cl)c(CN2CCN(c3ccc(C)nn3)CC2)cc1OC | i
CN(C)CCCn1c(=O)c2cnc(-c3ccncc3)nc2n(C)c1=O | i
CN(CCCc1cnn(C)c1)C(=O)C1(c2ccccc2F)CC1 | i
O=c1[nH]nc(C2CC2)n1Cc1ccc(Cl)cc1Cl | +
Cc1cccc(OCC(=O)Nc2cccc(OCc3cc(=O)n4ccc(C)cc4n3)c2)c1 | i
CN1CCNC(=O)C12CCN(C(=O)c1ncn[nH]1)CC2 | i
CC(C)c1cc(N2CCOCC2)n2nc(-c3cccnc3)nc2n1 | i
CC(C)(C)c1ccc(-c2nc3nc(CNc4ccccc4)cc(=O)n3[nH]2)cc1 | +
CC(C)CCNC(=O)c1nc[nH]c1C(=O)N1CCC(O)(c2ccc(Cl)cc2)CC1 | i
COc1ccccc1NCc1cc(=O)n2[nH]c(-c3ccc(C(C)(C)C)cc3)nc2n1 | i
CCc1c(C)nc2ncnn2c1Sc1ccc(NC(=O)Nc2ccccc2)cc1 | i
COc1cc(C)c(S(=O)(=O)N2CCN(c3nc(C)cc(Nc4ccccc4)n3)CC2)cc1C | i
CCc1c(C)nc2ncnn2c1Sc1ccc(NC(=O)c2ccc(Br)cc2)cc1 | +
CC(C)c1nccn1CCCNC(=O)c1ccc(N2[C@@H]3CC[C@H]2CNC3)nc1 | i
CCCNC(=O)c1ccc(Cn2c(=O)c3cc(OC)c(OC)cc3n(CC(=O)NC(C)C)c2=O)cc1 | i
C=Cc1ccc(Cn2c(=O)c3cnc(-c4ccc(OC)cc4)nc3n(CC)c2=O)cc1 | i

Source: PubChem
